# According to PubChem BioAssay (Tox21):
# Inconclusive results are not listed. Where a call stands in place of a potency, no number is given. Calls of active or inactive are those of the source. The call rests on the fitted dose curve; in most records, active means well fitted inhibition curve with a large enough effect in the signal ratio in the repeat runs (not every such curve was filed as active); inconclusive means weak or mixed curves, or effect the other way; inactive means no such curve, though single readings can be large or run the other way; the % refers to the signal ratio.
# Biological target: Glucocorticoid receptor (Homo sapiens) (UniProt P04150)
# Sequence (P04150 whole entry, looked up): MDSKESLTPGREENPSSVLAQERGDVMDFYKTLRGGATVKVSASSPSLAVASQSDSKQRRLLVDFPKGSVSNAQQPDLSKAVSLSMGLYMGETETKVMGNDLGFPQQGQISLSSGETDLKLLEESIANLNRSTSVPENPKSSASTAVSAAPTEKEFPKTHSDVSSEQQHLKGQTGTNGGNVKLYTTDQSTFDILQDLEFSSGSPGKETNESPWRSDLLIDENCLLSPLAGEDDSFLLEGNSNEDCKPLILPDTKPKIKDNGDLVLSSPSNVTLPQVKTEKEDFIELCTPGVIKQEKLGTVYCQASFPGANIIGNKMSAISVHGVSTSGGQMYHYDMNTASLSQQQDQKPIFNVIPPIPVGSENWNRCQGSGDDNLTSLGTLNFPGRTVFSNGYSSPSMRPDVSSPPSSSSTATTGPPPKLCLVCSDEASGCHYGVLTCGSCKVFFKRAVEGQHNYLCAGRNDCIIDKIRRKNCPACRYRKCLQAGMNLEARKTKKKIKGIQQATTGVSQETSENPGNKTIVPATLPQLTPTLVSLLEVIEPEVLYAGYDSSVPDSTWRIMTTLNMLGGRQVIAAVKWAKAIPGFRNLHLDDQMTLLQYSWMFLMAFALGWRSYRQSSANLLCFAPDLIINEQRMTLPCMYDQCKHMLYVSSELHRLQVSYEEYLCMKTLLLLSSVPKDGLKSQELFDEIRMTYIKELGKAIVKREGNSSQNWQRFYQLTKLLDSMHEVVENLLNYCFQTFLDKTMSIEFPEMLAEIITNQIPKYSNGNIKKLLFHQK
# Assay: qHTS assay to identify small molecule antagonists of the glucocorticoid receptor (GR) signaling pathway (AID 720692)
# Details: GR-bla HeLa, beta-lactamase FRET ratio, dexamethasone-stimulated, 18 h; series mostly up to 58.5 µM
# From the text: U.S. Tox21 Program National Center for Advancing Translational Sciences [NCATS] NIH Chemical Genomics Center [NCGC] U.S. Environmental Protection Agency [EPA] National Institutes of Environmental Health Sciences [NIEHS] National Toxicology Program [NTP] U.S. Food and Drug Administration [FDA] Tox21 Assay Overview: The Glucocorticoid receptor (GR) is one of the members of the nuclear receptor family of ligand-dependent transcription factors. GR plays a critical role in carbohydrate, protein and lipid metabolisms and programmed cell death. CellSensor GR-bla HeLa cell line (Invitrogen) contains a beta-lactamase reporter gene under the control of the glucocorticoid response element stably integrated into HeLa cells, a cervical cancer cell line that expresses glucocorticoid receptor. The activation of the reporter gene under culture conditions can be detected by fluorescence intensity. This cell line has been used to screen the Tox21 10K compound library and to identify the compounds that inhibit the GR signaling.
# Tox21 Assay Protocol Summary: The GR-bla HeLa cells were dispensed at 1500 cells/5 ul/well in 1536-well black wall/clear bottom plates using a Multidrop Combi (ThermoFisher Scientific, Waltham, MA) dispenser. After the assay plates were incubated at a 37 C/5% CO2 incubator for 4 hours, 23 nL of compounds dissolved in DMSO, positive controls or DMSO only was transferred to the assay plate by a pintool station (Kalypsys, San Diego, CA), followed by addition of 1 uL of dexamethasone (5 nM, final concentration in the well). The plates were incubated at 37 C for 18 hours. After 1 uL of LiveBLAzerTM B/G FRET substrate was added using a Flying Reagent Dispenser (Aurora Discovery, San Diego, CA), the plates were incubated at room temperature for 2 hours, and fluorescence intensity was measured by an Envision plate reader (PerkinElmer, Shelton, CT).
row,SMILES,Potency
1,O=C(O)c1cccc(Cl)c1Cl,inactive
2,CN1CCN(C2=Nc3cc(F)ccc3Cc3ccccc32)CC1,inactive
3,Cc1ccc([N+](=O)[O-])cc1Cl,inactive
4,C[C@@H](N)C(=O)O,inactive
5,C[C@]12C(=O)OC(=O)[C@H]1[C@H]1C=C[C@@H]2C1,inactive
6,O=C(Cl)c1cccc([N+](=O)[O-])c1,inactive
7,CO[Si](C)(C)OC,inactive
8,COc1cc(N)c(Cl)cc1C(=O)NC1CCN(Cc2ccccc2)CC1,inactive
9,CCCOCCC,inactive
10,CCOc1ccccc1N,inactive
11,CC(CNC1CCCCC1)OC(=O)c1ccccc1 (stereo not given),inactive
12,O=C(O)c1ccccc1Nc1cc(Cl)ccc1C(=O)O,inactive
13,O=C1N(c2ccccc2)c2ccccc2C1(Cc1ccncc1)Cc1ccncc1,inactive
14,N#Cc1ccc(C(c2ccc(C#N)cc2)n2cncn2)cc1,inactive
15,CCCNC(C)(C)COC(=O)c1ccccc1,inactive
16,CC(C)NCC(O)COc1ccc(CCOCC2CC2)cc1 (stereo not given),inactive
17,Cc1ccc(C)c(N)c1,inactive
18,CC(C)(C)c1cccc(O)c1,inactive
19,NC1=NCC2c3ccccc3Cc3ccccc3N12 (stereo not given),inactive
20,CCCCCCCCc1ccc(S(=O)(=O)O)cc1,inactive

row,SMILES,Potency
1,Cc1cc(S(=O)(=O)O)c(N)cc1Cl,inactive
2,CC(C)Nc1nc(N)nc(Cl)n1,inactive
3,O=C1C=CC(=O)O1,inactive
4,C=CCCCCCCCCO,inactive
5,CC(C)OC(C)C,inactive
6,CC(C)(C)c1ccc(OC(=O)c2ccccc2O)cc1,inactive
7,CCCCCCCCOC(=O)CCCCCCCCC(=O)OCCCCCCCC,inactive
8,C1CCOC1,inactive
9,OC[C@H]1O[C@@H](O[C@H]2[C@H](O)[C@@H](O)[C@H](O)O[C@@H]2CO)[C@H](O)[C@@H](O)[C@H]1O,inactive
10,CCC(=O)Nc1ccc(O)cc1,inactive
11,C1CSCCS1,inactive
12,C[C@@H]1CN(c2c(F)c(N)c3c(=O)c(C(=O)O)cn(C4CC4)c3c2F)C[C@H](C)N1,inactive
13,CC(=O)OC(C)OC(C)=O,inactive
14,CCCCNC(=S)NCCCC,inactive
15,CCCCC1CCC(=O)O1 (stereo not given),inactive
16,C=CCc1cc(OC)c(O)c(C(=O)NCCO)c1,inactive
17,CCN(CC)CCNC(=O)COc1ccc(Cl)cc1,inactive
18,O=C1CCCCCCCCCCC(=O)OCCO1,inactive
19,COc1nc(C)nc(NC(=O)NS(=O)(=O)c2ccccc2OCCCl)n1,inactive
20,CC(=O)N(CC(O)CN(C(C)=O)c1c(I)c(C(=O)NCC(O)CO)c(I)c(C(=O)NCC(O)CO)c1I)c1c(I)c(C(=O)NCC(O)CO)c(I)c(C(=O)NCC(O)CO)c1I (stereo not given),inactive
